# Screening data (PubChem)
# PTHR1 ag = qHTS for PTHR1 Agonists: Primary Screen | Parathyroid hormone/parathyroid hormone-related peptide receptor (Homo sapiens), Q03431 | HEK293 GP2 PTHR1 cells, GloSensor cAMP luminescence, 1 h | Potency, µM (series often up to 115 µM), for inactives: at the highest dose activation, actives largely listed as activators | 0.075% of 410,000 active | AID 743266, 2014; note: potency is the fitted concentration of half-maximal effect; nearly all actives have a fitted effect of over 55% in size
# Target sequence (Q03431 whole entry, looked up): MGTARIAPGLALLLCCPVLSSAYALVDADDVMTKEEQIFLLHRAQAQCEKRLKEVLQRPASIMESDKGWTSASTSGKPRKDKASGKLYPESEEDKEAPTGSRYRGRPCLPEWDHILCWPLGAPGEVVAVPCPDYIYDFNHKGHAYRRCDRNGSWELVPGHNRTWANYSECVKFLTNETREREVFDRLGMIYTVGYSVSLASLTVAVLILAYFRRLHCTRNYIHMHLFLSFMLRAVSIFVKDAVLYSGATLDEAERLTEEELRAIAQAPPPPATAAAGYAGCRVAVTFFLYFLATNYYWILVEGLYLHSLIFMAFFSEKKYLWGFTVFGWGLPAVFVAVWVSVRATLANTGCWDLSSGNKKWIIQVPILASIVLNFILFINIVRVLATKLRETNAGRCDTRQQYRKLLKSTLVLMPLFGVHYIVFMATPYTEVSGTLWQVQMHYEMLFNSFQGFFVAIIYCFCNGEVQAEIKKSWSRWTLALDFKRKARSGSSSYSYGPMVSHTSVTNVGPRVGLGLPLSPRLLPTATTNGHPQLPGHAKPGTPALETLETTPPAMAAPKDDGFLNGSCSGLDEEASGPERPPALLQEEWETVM
#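 HEK-293-derived GP2 cells expressing PTHR1 and a GloSensor cAMP reporter, 3,000/well, plated overnight, given luciferin plus IBMX (each 0.5 mM as added) for 1 h at 37 °C, then compound for 1 h at 37 °C. Luminescence was read after 15 min at room temperature.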
# KCNH2 WT inh = qHTS for Inhibitors of KCHN2 3.1: Wildtype qHTS; Voltage-gated inwardly rectifying potassium channel KCNH2 (Homo sapiens), Q12809; U2OS, BacMam KCNH2, thallium flux FluxOr; active compounds read low; activity change, % at 1.84 µM; 0.37% of 340,000 active; AID 720551, 2013;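 active = maximum activity change below -70%; inconclusive = maximum activity change between -70% and -50%; inactive = maximum activity change above -50%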; note: % is set by controls: 0 for no effect and ±100 for the full control effect
#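 U2OS cells transduced with wild-type KCNH2 virus are loaded with FluxOr dye for 45 min, and thallium flux is measured in kinetic reads before and after stimulation buffer. Rate constants are normalized to DMSO controls.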
# RXFP1 antagonist = qHTS Assay for Antagonists of the Relaxin Receptor RXFP1. 0.59% of 350,000 active. HEK293-RXFP1, relaxin-stimulated cAMP HTRF, 30 min; active compounds read low. activity change, negative = inhibition, % at 57.5 µM;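 active = activity change of -60% or lower, but not beyond a set lower limit; inconclusive = change between -60% and -40%, or beyond the set limit; inactive = change above -40%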; note: % is set by controls: 0 for no effect and ±100 for the full control effect
# RXFP1 agonist = qHTS Assay for Agonists of the Relaxin Receptor RXFP1; 0.3% of 370,000 active; HEK293T-RXFP1 cAMP TR-FRET, 30 min; response scale: percent of porcine relaxin response, buffer zero; Relaxin receptor 1 (Homo sapiens), Q9HBX9; Potency, µM (top dose mostly 57.5 µM), without a hit: at the top dose activation, hits mostly activators; note: potency is the fitted concentration of half-maximal effect; % is set by controls: 0 for no effect and ±100 for the full control effect; nearly all actives have a fitted effect of over 60% in size
#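 Agonist response is measured as cAMP accumulation in an RXFP1-transfected HEK293T line under PDE4 inhibition. Values are scaled between buffer-only and 29 nM porcine relaxin, and EC50s come from standard Hill equation fits.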
# Glioma ERSR ind = qHTS for Inducers of the Endoplasmic Reticulum Stress Response (ERSR) in Human Glioma: qHTS | U87-MG GRP78 promoter luciferase reporter, 16 h | Potency, µM, for inactives: at the highest dose activation, hits mostly activators | 0.02% of 420,000 active; note: potency is the fitted concentration of half-maximal effect; series mostly up to about 76 µM; % of control where 0% means no effect; nearly all actives have a fitted effect of over 35% in size
#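 Stably transfected U87-MG glioma cells carrying a GRP78-based luciferase sensor; 16 h compound incubation. Luminescence end-point read 10 min after Bright-Glo addition at room temperature.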
# KCNH2 3.1 inh = qHTS for Inhibitors of KCHN2 3.1: Mutant qHTS. AID 720553, 2013. activity change, % (tested at about 1.8 µM). Potassium voltage-gated channel subfamily H member 2, brain isoform KCNH2 3.1 (human). 0.95% of 340,000 active. U2OS KCNH2 3.1, thallium flux FluxOr; active compounds read low;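 active = maximum activity change below -70%; inconclusive = maximum activity change from -70% to -50%; inactive = maximum activity change above -50%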;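 note: thallium influx rate constant from kinetic fluorescence after stimulation buffer; % is set by controls: 0 for no effect and ±100 for the full control effect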
#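 Channel expression came from 3.1 mutant virus (1.77 x 10^8 /mL) applied to suspended U2OS cells for 4 h. Flux was tracked with FluxOr dye plus Red40 quencher, and kinetic rate constants normalized to controls.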
# An asterisk follows results filed as active; i = inactive; ? = inconclusive; · = not tested or not shown; [ ] = remark or other dose. Hits are enriched below; roughly 1.4% of the tested compounds scored in any of these assays. Unless noted, calls come from the whole dose curve; as a rule, active = well fitted curve in the direction sought with a large enough effect; inconclusive = small, poorly fitted or top-dose-only effect, or another doubt; inactive = no such curve, though single readings can be large; an effect the other way counts as inactive or inconclusive.
SMILES,PTHR1 ag,KCNH2 WT inh,RXFP1 antagonist,RXFP1 agonist,Glioma ERSR ind,KCNH2 3.1 inh
Nc1nc2ccccc2n1/N=C/c1ccc(-c2ccccc2)o1,i,1,-24,1%,1%,-87*
C(=C\c1ccccc1)/C=N/Nc1nc2ccccc2s1,-14%[57.5 µM],-22,-12,2%,3%,7
COc1ccc(CCN(Cc2ccccn2)C(=S)Nc2cccc(SC)c2)cc1OC,i,-5,4,1%,-9%,3
O=C(c1ccc([N+](=O)[O-])cc1)N(Cc1ccc(Br)cc1)N1C(=O)CCCC1=O,-5%[57.5 µM],-84*,-15,0%,-4%,?
Cc1cnc(C)cn1,·,·,·,·,-2%,·
FC(F)(F)c1ccncc1-c1nnc(C2CCCCC2)o1,i,-5,9,1%,-1%,-6
O=C(O)c1cc(O)ccc1N=Nc1ccccc1,-21%,-14,8,-1%,28µM*,3
CC(=O)c1sc(NC(=O)C(C)C)nc1C,-25%,-3,8,8.9µM*,-1%,-6
Cc1ccc(OCCSc2nc(NC(C)C)nc(NC(C)C)n2)cc1,-43%,-1,-36,4%,-4%,-76*
Cc1cc(C)n2nc(SCc3ccccc3F)nc2n1,i,3,-1,2%,-2%,5
COc1ccc(/C=C2\SC(=O)N=C2N)cc1,i,-214*,-3,-3%,-5%,-16
N#Cc1cccc(-c2ccc3ncnc(NCCN4CCOCC4)c3c2)c1,·,·,·,·,-1%,·
CCc1nc2ccc(C(=O)NCCc3ccc(OC)cc3OC)cc2nc1CC,i,·,-71*,-1%,1%,·
O=C(COC(=O)c1cncc(Br)c1)NCC1CCCO1 (stereo unspecified),i,-3,-8,7%,2%,-4
Cc1ccc(S(=O)(=O)c2nnn3c2nc(NC2CCN(Cc4ccccc4)CC2)c2ccccc23)cc1C,i,-13,5,8%,-6%,-81*
O=C(CCc1nnc2ccc(N3CCC4(CC3)OCCO4)nn12)NCc1ccc(F)cc1,i,5,22,16µM*,-5%,8
O=C(N/N=C\c1ccc(COc2ccc([N+](=O)[O-])cc2)o1)c1ccc(Cl)cc1,-3%[57.5 µM],?,-2,-3%,-2%,-77*
COc1ccc(/C=N/NC(=O)c2ccncc2)cc1CN1CCOCC1,-9%,19,-8,0%,-4%,2
CN(C)c1ccc2nc3ccc(=[N+](C)C)cc-3sc2c1,-48%,0,?,16%,-8%,-6
Cc1cc(C)n(CC(=O)O)n1,i,-7,2,0%,-5%,-182*
Cc1ccc(NC(=S)NC2CCSc3ccccc32)cc1 (stereo unspecified),-30%,0,-62*,1%,0%,-34
CN1CCN(c2nc(-c3ccc(Cl)cc3Cl)nc3ccccc23)CC1,-15%,-18,5,4%,-1%,-124*
COc1ccccc1/C=N/NC(=O)c1ccc(=O)n(C)c1,-11%,0,15,0%,-5%,5
Cc1cnc(CN2CCc3c([nH]c4ccccc34)C2C2CCCCC2)[nH]1 (stereo unspecified),i,9,-10,-2%,2%,-72*
CC(C)CNC(=O)c1cc(-c2ccc3c(c2)OCO3)on1,-21%,0,-8,2%,-4%,15
SMILES,PTHR1 ag,KCNH2 WT inh,RXFP1 antagonist,RXFP1 agonist,Glioma ERSR ind,KCNH2 3.1 inh
O=C(Cc1ccc(F)cc1)N1CCN(c2ccc([N+](=O)[O-])cc2)CC1,-37%,7,0,-1%,-1%,-47
COc1cc2c(cc1OC)C(c1ccc(Cl)cc1)CC(=O)N2 (stereo unspecified),-7%,-14,-5,2%,-6%,-5
Cc1onc(-c2ccccc2Cl)c1C(=O)N1CCCc2ccccc21,i,0,13,0%,-3%,2
Cc1ccc(S(=O)(=O)Nc2cc(-c3ccccc3)nn2C)cc1,-10%,-5,-28,0%,1%,-29
Oc1ccc(-c2nc(-c3ccc(O)c(O)c3)cs2)cc1,-23%,-2,-11,4%,?,-10
NS(=O)(=O)c1ccc(N/N=C/c2cn(-c3ccccc3)nc2-c2cccs2)cc1,i,8,13,2%,-1%,8
CC(C)c1cccc(C(C)C)c1NC(=O)CNCc1ccccc1F,-1%,·,2,0%,-1%,11
CCOC(=O)c1ccc2[nH]c3c(c2c1)CCCC3C(=O)OCC (stereo unspecified),-13%[57.5 µM],9,2,3%,5%,15
O=C(CC1Sc2ccccc2NC1=O)NCc1cccc(Cl)c1 (stereo unspecified),-9%,12,-18,0%,-9%,13
COc1cccc(NC(=O)CSc2nnc(-c3ccoc3C)n2-c2ccccc2)c1,-5%[57.5 µM],-41,1,1%,-1%,-16
O=[N+]([O-])c1ccc(N2CCN(S(=O)(=O)c3ccccc3)CC2)cc1,-68%,-80*,-12,-1%,4%,-84*
Cc1cc(NC(=O)CCC(=O)N(c2ccc(C)c(F)c2)C(C(=O)NC2CCCC2)c2ccco2)no1 (stereo unspecified),-24%,-2,-24,-2%,1%,-6
COc1ccc(OC)c(-c2csc(NC(=O)Cc3ccccc3F)n2)c1,i,-5,-5,-1%,-1%,7
C(=N\N=C\c1cccs1)/c1cccs1,-30%,-1,-3,-3%,-5%,-1
N#CC(C(=O)NC1CC1)c1nc2ccccc2nc1N1CCN(C/C=C/c2ccccc2)CC1 (stereo unspecified),i,-104*,-9,0%,-4%,-86*
CC(C)[C@H](NS(=O)(=O)c1ccccc1)C(=O)OCC(=O)N1N=C(c2ccc(Cl)cc2)CC1c1ccco1 (stereo partly specified),i,-13,8,0%,-10%,-75*
